The text below walks through data of article PMC5540273 (PLoS ONE, 2017).

Molecules are shown by their SMILES.
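Also: KINOMEscan kinase panel screen.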

The subject of the experiment is T1, ERK5.
T1 construct: gene MAPK7
The note with it: concentration: 1 μM, replicates: in singlicate; n = 1.
On to `CCS(=O)(=O)c1ccc(OC)c(Nc2nccc(-c3c(-c4cccc(NC(=O)c5c(F)cccc5F)c4)nn4ncccc34)n2)c1` [GSK326180], for which the “%Inh” value is listed as 0%.

With `COc1cc(Nc2nccc(-c3c(-c4cccc(NC(=O)c5c(F)cccc5F)c4)nn4ncccc34)n2)cc(OC)c1OC` [GSK327238], the “%Inh” value is reported as 68%.

As for `COc1ccc(-c2coc3ccc(-c4nnc(SCc5ccc(OC)c(C(F)(F)F)c5)o4)cc23)cc1`, the “%Inh” value was 2%.

Take `Oc1cc(Nc2ccnc3cc(I)ccc23)ccc1F` [GW552771]: the “%Inh” value was 0%.

Take `O=c1[nH]cc(-c2ccc(N3CCOCC3)cc2)c2sc(-c3cn[nH]c3)cc12` [GSK2276055]: the “%Inh” value is 0%.

For `FC(F)(F)c1ccc(/C=C/c2cncnc2Nc2ccc3[nH]c(Cc4ccccc4)nc3c2)cc1` [GW709199], the “%Inh” value turned out to be 12%.

As to `Nc1ncnc2c1nc(-c1ccccc1)n2-c1ccccc1` [SKF-97293], the “%Inh” value stood at 6%.

For `Cn1cc(-c2ccc3c(c2)CCN3C(=O)Cc2cccc(Cl)c2)c2c(N)ncnc21` [GSK2606590], the “%Inh” value turned out to be 0%.

With `Cc1ccc(C(=O)Nc2ccc(Nc3ccnc4cc(-c5nccs5)ccc34)cc2O)cc1.Cl` [GW494702], the “%Inh” value came out at 0%.

`COc1cc(Nc2ncc3c(C)nc(-c4cc5ccccc5[nH]4)n3n2)cc(OC)c1OC` [GW869516]: the “%Inh” value is recorded as 7%.

Turning to `COc1ccc(CNC(=O)NC2CCN(c3ccnc(Nc4ccc(F)cc4)n3)CC2)cc1` [GSK1379788], the “%Inh” value was 0%.

As to `CCn1c(-c2nonc2N)nc2c(C#CC(C)(C)O)nc(OC[C@H](N)c3ccccc3)cc21` [GSK943949], the “%Inh” value stood at 0%.

On to `Cl.c1ccc(-c2ccc3c(Nc4ccc5[nH]ncc5c4)ccnc3c2)nc1` [GW440137], for which the “%Inh” value turned out to be 0%.

With `COc1cccc(-c2ccc3c(NC(=O)C4CC4)n[nH]c3n2)c1` [SB-710903], the “%Inh” value came to 0%.

`COc1cccc(C(=O)Nc2cccc(Oc3ccc4nc(NC(=O)C5CC5)cn4n3)c2)c1`: the “%Inh” value is listed as 0%.

For `CNC(=O)c1ccccc1Nc1nc(Nc2ccc(N3CCOCC3)cc2)ncc1Cl.Cl` [GSK1576028], the “%Inh” value came out at 84%.

Regarding `O=C(Nc1cccc(Oc2ccc3nc(NC(=O)C4CC4)cn3n2)c1)c1ccccc1C(F)(F)F`, the “%Inh” value was determined as 0%.

As to `Cc1ccc(S(=O)(=O)Nc2ccc(Nc3nccc(Nc4cccc5[nH]ncc45)n3)cc2)cc1` [GSK581271], the “%Inh” value amounted to 0%.

`Cc1cccc(NC(=O)Nc2ccc(Oc3ncnc4ccn(C)c34)cc2)c1`: the “%Inh” value was determined as 0%.

With `CC(=O)Nc1nc2cnc(Nc3cc(NC(=O)c4cccc(C5(C#N)CC5)c4Cl)ccc3C)nc2s1`, the “%Inh” value was 3%.

As for `COc1cccc(C2=C(Nc3ccc(Cl)c(C(=O)O)c3)C(=O)NC2=O)c1` [SB-390769], the “%Inh” value came to 0%.

Regarding `CN(C)S(=O)(=O)c1cc(-c2ccc3nccc(-c4cccc(S(N)(=O)=O)c4)c3c2)cnc1N` [GSK1669921], the “%Inh” value amounted to 0%.

With `O=C(Nc1ccccc1F)NC1CCN(c2ccnc(Nc3ccc(F)cc3)n2)CC1` [GSK1379800], the “%Inh” value is recorded as 0%.

Regarding `O=C(Nc1n[nH]c2cc(-c3ccoc3)ccc12)C1CC1` [SB-738481], the “%Inh” value amounted to 0%.

Turning to `CSc1cccc2c(-c3ccncn3)c(-c3ccc(F)cc3)nn12` [GW514786], the “%Inh” value amounted to 0%.

In the case of `CN(c1ccc(NC(=O)Nc2cc(C(F)(F)F)ccc2F)cc1)c1ccnc(Nc2ccc(S(N)(=O)=O)cc2)n1` [GW809893], the “%Inh” value came out at 79%.

On to `O=C(Nc1cccc(-c2nn3ncccc3c2-c2ccnc(Nc3ccccc3)n2)c1)c1c(F)cccc1F` [GSK198271], for which the “%Inh” value was 4%.

On to `c1ccc(-c2n[nH]cc2Nc2ccnc3ccccc23)nc1` [GW694077], for which the “%Inh” value is reported as 0%.

Turning to `Cl.Cl.NCC(C(=O)Nc1cc(Br)c(-c2ccnc3[nH]ccc23)s1)c1ccccc1` (stereo not shown) [GSK1269851], the “%Inh” value was determined as 0%.

On to `O=C(Nc1cccc(-c2nn3ccccc3c2-c2ccnc(Nc3cccc(C(F)(F)F)c3)n2)c1)c1c(F)cccc1F` [GSK292658], for which the “%Inh” value stood at 0%.

With `Cc1ccc(C)c(NC(=O)NC2CCN(c3ccnc(Nc4ccc(F)cc4)n3)C2)c1` (stereo not shown) [GSK1379720], the “%Inh” value was 0%.

For `COCCOCCOc1cc2ncc3c4ccc(C#N)cc4[nH]c3c2cc1OC`, the “%Inh” value was determined as 0%.

`CN1CCN(Cc2cccc(-c3ccc4c(Nc5ccc(Oc6ccccc6)cc5)ccnc4c3)c2)CC1` [GW578342]: the “%Inh” value amounted to 0%.

`Cl.Cl.NCC(NCc1ccc(-c2ccnc3[nH]ccc23)s1)c1ccccc1` (stereo not shown) [GSK1321565]: the “%Inh” value is recorded as 2%.

Turning to `Cn1cc(-c2ccc3c(c2)CCN3C(=O)Cc2cccc(F)c2)c2c(N)ncnc21` [GSK2603358], the “%Inh” value was determined as 2%.

In the case of `Clc1ccc(-c2nn3ncccc3c2-c2ccnc(Nc3ccc4c(c3)OCCO4)n2)cc1` [GW829116], the “%Inh” value is given as 0%.

Regarding `Nc1ncc(-c2cccnc2)c2scc(-c3ccc4c(c3)CCN4C(=O)Cc3ccccc3)c12` [GSK683281], the “%Inh” value came out at 0%.
